These results are taken from PubChem BioAssay.

Assay [1] in a line: small molecules captured by biotinylated probe aFSTL3 – biochemical, small-molecule microarray, fluorescence 635/667, stem cell growth factor project, primary screen (AID 1064).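 Also: measures binding of the biotinylated anti-FSTL3 antibody to printed compounds.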 As to conditions: higher = more signal.
Assay [2] in a line: binders from COS7 lysate, DM2A8 probe, primary screen, torsin A project, cell lysate, small-molecule microarray, fluorescence 635/667 (AID 1065). The settings on record: higher = more signal, COS7 lysate expressing mutant human TOR1A.
Assay [3] can be described thus: small molecules captured by biotinylated probe aFGF2 – biochemical, small-molecule microarray, fluorescence 635/667, stem cell growth factor project, primary screen (AID 1067).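 Also: measures binding of biotinylated aFGF2 protein to printed compounds on slides; z-score merges feature fluorescence and signal-to-noise across triplicate slides.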 The settings on record: higher = more signal.
A short description of assay [4]: small molecules captured by biotinylated probe aFGF10 – biochemical, small-molecule microarray, fluorescence 635/667, stem cell growth factor project, primary screen (AID 1071).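 Also: score merges 667 nm spot intensity and signal to noise from triplicate slides.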 As to conditions: higher = more signal.
Assay [5] has as its target Neurogenic locus notch homolog protein 2 (Homo sapiens) (UniProt Q04721). The assay can be described thus: small molecules binding Notch2 protein – biochemical, small-molecule microarray, 635 nm fluorescence, stem cell growth factors, primary screen (AID 1073). The settings on record: higher = more signal.
The target in assay [6] is Pro-neuregulin-1, membrane-bound isoform (Homo sapiens) (UniProt Q02297). The assay can be described thus: small molecules binding neuregulin-1 protein – biochemical, small-molecule microarray, fluorescence 635/667, psychiatric disease protein project, primary screen (AID 1075).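 Also: score combines 667 nm spot fluorescence with signal to noise.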 As to conditions: NRG1 binding, 635 nm fluorescence, higher = more signal.
Assay [7] concerns Neuregulin-1 EGF-like domain. The assay can be described thus: small molecules binding NRG1 EGF domain – biochemical, small-molecule microarray, 635 nm fluorescence, primary screen (AID 1081).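 Also: binding of the protein to compounds printed on small-molecule microarray slides.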 As to conditions: higher = more signal.
The nature of assay [8]: FRG1 expression reporter modulators in myotubes – cell-based, C2C12 myotubes, firefly/Renilla luciferase, luminescence, FRG1 inhibition for FSHD, primary screen (AID 1084). The settings on record: FRG1 promoter luciferase, higher = more signal, called active from +8 up or from −8 down.
Assay [9] in a line: small molecules captured by biotinylated probe aFST – biochemical, small-molecule microarray, fluorescence 635/667, stem cell growth factor project, primary screen (AID 1086).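 Also: score merges 667 nm fluorescence with signal-to-noise of each printed compound spot.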 As to conditions: higher = more signal.
Assay [10] in a line: binders of probe aHhip on microarray, primary screen, stem cell growth factor project, biochemical, small-molecule microarray, fluorescence 635/667 (AID 1087).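 Also: score merges spot fluorescence at 667nm with spot signal to noise ratio.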 As to conditions: higher = more signal.
Assay [11] deals with PRMT1 (protein arginine N-methyltransferase 1). The assay can be described thus: small molecules binding arginine methyltransferase PRMT1 – biochemical, small-molecule microarray, 635 nm fluorescence, primary screen (AID 1088).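 Also: binding of Prmt1 protein to compounds spotted on small-molecule microarray slides.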 The settings on record: higher = more signal.
The nature of assay [12]: growth effects on S. cerevisiae YJM789 – YJM789 clinical isolate, OD600, 24 h, basal, primary screen (AID 1089).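 Also: growth of clinical yeast isolate S. cerevisiae YJM 789 seeded 1000 cells per well; test concentration not given here.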 The settings on record: higher = more signal, called active from +8 up or from −8 down.
Assay [13] can be described thus: S. pombe growth modifiers, basal conditions – strain 972, OD600, 24 h, no modulator, primary screen (AID 1090).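 Also: basal condition with compound alone and no growth modifier present; test concentration not given here.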 The settings on record: S. pombe 972 growth, higher = more signal, called active from +8 up or from −8 down.
Assay [14] is described as follows: budding yeast growth modifiers under rapamycin – strain BY4716, OD600, 96 h, primary screen (AID 1091). Also: test concentration not given here. The settings on record: S. cerevisiae BY4716 + rapamycin, higher = more signal, called active from +8 up or from −8 down.
In assay [15] the target is Torsin-1A-interacting protein 2 (Homo sapiens) (UniProt Q8NFQ8). The assay can be described thus: small molecules binding lysate-expressed LULL1 – cell lysate, human LULL1 lysate, 635/667 nm fluorescence, primary screen (AID 1092).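 Also: probe is lysate of COS7 cells overexpressing human LULL1; score merges per-feature 667 nm fluorescence with signal-to-noise.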 The settings on record: small-molecule microarray, hLULL1 lysate binding, 635 nm fluorescence; higher = more signal.
Assay [16] is described as follows: optical density change of DRC41 E. coli – strain DRC41, OD650, 24 h, E. coli filamentation project, primary screen (AID 1093).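 Also: MC1000 strain lacking acrAB efflux and sulA so SOS filamentation is blocked; test concentration not given here.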 The settings on record: E. coli DRC41 growth, higher = more signal, called active from +8 up or from −8 down.
Assay [17] in a line: probe aLefty2 binding to arrayed compounds – biochemical, biotinylated probe, 635/667 nm fluorescence, primary screen (AID 1094).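 Also: score merges spot fluorescence near 667 nm with spot signal-to-noise ratio.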 The settings on record: small-molecule microarray, higher = more signal.
In assay [18] the test system is Noggin (protein binding on small-molecule microarray). The assay can be described thus: small molecules binding Noggin protein – biochemical, 635/667 nm fluorescence, primary screen (AID 1095).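 Also: score merges 667 nm feature fluorescence with signal to noise over triplicate slides.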 As to conditions: 635 nm fluorescence, higher = more signal.
For assay [19], the target named is Neurogenic locus notch homolog protein 3 (Homo sapiens) (UniProt Q9UM47). The assay can be described thus: small molecules binding NOTCH3 protein – biochemical, 635/667 nm fluorescence, primary screen (AID 1096). The settings on record: small-molecule microarray, 635 nm fluorescence, higher = more signal.
Assay [20] is described as follows: probe aEGFR binding to arrayed compounds – biochemical, biotinylated probe, 635/667 nm fluorescence, primary screen (AID 1097).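 Also: probe is a biotinylated anti-EGFR antibody binding compounds printed on slides; score combines fluorescence near 667 nm and signal to noise of each spot.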 The settings on record: small-molecule microarray, higher = more signal.

Active and inactive are the calls of the source.

Chain of Neurogenic locus notch homolog protein 3 (Homo sapiens) (Q9UM47 whole entry, looked up): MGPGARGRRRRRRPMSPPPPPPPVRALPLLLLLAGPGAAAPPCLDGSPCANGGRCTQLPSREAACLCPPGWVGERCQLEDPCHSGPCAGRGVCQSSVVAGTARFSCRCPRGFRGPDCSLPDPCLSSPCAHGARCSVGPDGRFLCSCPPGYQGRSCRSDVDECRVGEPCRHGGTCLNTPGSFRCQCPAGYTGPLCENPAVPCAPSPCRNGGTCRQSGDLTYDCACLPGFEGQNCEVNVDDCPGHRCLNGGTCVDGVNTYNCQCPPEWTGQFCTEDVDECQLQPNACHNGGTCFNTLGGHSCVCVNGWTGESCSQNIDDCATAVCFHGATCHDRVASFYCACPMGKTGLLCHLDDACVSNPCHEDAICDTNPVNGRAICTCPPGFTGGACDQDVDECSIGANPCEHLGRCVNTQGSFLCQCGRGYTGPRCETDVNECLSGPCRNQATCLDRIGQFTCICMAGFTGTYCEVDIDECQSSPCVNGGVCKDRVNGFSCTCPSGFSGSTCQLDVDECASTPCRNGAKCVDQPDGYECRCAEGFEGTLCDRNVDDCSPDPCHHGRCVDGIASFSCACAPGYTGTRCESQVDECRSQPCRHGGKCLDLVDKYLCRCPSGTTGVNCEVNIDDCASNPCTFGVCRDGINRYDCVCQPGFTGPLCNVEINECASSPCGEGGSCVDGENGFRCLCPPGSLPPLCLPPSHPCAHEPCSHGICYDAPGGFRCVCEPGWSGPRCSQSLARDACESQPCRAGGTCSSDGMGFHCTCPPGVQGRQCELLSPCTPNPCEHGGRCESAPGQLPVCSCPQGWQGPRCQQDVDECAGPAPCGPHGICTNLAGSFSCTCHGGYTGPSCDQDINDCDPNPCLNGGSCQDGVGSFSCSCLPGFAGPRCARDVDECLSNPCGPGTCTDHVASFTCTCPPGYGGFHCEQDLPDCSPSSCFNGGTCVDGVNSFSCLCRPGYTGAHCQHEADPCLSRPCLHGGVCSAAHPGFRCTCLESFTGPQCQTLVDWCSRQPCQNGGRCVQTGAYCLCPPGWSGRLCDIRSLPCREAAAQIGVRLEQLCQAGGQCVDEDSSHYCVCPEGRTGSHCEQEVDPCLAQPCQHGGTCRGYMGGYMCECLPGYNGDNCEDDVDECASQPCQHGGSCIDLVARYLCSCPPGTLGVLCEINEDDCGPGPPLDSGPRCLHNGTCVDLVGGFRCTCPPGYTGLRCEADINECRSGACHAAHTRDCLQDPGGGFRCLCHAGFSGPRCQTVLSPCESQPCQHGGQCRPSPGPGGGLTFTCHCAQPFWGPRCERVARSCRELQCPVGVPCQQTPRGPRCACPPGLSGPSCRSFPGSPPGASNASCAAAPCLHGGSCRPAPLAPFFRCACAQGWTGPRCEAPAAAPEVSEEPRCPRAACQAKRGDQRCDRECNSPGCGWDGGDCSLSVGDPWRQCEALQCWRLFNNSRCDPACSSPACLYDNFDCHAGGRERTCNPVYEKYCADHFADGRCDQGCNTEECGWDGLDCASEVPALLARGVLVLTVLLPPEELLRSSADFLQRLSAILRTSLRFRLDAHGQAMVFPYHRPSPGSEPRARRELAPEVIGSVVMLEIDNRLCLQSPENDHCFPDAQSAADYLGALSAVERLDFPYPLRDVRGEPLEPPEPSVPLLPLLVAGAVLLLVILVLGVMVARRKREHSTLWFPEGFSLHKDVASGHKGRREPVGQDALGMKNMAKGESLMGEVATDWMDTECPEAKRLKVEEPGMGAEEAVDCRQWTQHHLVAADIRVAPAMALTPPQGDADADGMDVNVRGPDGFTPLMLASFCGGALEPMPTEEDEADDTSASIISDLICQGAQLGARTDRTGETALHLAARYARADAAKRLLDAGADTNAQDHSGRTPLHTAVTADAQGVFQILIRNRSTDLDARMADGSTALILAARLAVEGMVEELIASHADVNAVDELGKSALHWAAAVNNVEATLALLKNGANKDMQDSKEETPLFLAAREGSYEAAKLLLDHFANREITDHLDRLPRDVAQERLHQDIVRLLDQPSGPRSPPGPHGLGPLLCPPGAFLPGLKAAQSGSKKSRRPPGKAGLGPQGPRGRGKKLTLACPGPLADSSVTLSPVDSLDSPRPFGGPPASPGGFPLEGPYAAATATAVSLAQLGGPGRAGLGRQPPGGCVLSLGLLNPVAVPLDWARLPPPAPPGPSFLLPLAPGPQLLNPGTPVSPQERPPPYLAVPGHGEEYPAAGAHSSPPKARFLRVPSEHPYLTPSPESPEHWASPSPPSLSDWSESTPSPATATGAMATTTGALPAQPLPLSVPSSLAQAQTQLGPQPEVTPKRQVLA
Chain of Torsin-1A-interacting protein 2 (Homo sapiens) (Q8NFQ8 whole entry, looked up): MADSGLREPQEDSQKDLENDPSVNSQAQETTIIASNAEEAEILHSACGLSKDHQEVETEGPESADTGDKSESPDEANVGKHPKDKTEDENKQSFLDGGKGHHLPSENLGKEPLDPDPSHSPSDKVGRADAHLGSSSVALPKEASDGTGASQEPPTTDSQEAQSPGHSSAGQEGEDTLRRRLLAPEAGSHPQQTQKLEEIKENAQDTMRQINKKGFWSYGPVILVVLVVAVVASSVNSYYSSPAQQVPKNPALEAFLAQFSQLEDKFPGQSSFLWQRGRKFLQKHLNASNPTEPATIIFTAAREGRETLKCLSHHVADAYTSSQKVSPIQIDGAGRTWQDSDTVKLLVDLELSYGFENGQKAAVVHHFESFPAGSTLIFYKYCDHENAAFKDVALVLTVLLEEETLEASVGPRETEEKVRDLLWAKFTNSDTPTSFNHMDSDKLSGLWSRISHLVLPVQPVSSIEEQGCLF
Chain of Pro-neuregulin-1, membrane-bound isoform (Homo sapiens) (Q02297 whole entry, looked up, the tested form may be a part, canonical isoform): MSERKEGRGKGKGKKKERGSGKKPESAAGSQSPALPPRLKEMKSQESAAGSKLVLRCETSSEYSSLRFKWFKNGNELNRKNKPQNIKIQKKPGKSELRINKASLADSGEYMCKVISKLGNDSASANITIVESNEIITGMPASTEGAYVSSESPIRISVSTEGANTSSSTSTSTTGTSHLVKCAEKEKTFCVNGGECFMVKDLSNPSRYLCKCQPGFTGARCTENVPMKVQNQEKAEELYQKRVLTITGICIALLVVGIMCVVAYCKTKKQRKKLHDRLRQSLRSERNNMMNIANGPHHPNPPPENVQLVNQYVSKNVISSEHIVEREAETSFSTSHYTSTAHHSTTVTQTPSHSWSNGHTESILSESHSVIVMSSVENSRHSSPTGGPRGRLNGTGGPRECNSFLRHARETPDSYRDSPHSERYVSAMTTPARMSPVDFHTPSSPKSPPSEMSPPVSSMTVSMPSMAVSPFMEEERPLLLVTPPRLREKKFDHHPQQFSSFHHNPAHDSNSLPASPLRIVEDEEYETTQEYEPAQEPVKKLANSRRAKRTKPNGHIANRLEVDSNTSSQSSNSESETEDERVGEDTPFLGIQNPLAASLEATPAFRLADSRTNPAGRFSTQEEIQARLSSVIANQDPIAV

For `Cc1ccc(S[C@]2(C(=O)NC3CC3)CC(=O)N(Cc3ccccc3C(F)(F)F)[C@@H]2c2ccc(CO)cc2I)cc1`, the composite z-score in assay [1] is 1.38; in assay [2] it was 0.15; in [3] it was -0.0139; in assay [4], 0.152; in [5], -1.13; in assay [6] it was 0.37. Also, the composite z-score turned out to be 1.2 in [7]; 0.0584 in [9]; 0.219 in assay [10]; 0.279 in assay [11]; 1.1 in [15]; 0.244 in assay [17]. Moreover, the composite z-score in assay [18] was -0.536; in assay [19] it was -0.654; in assay [20], -0.0899. The z-score is -0.967 (inactive) in [8]; -1.31 (inactive) in assay [12]; -4.68 (inactive) in assay [13]; 2.34 (inactive) in assay [14]; -0.195 (inactive) in assay [16].
Turning to `C=CC[C@]1(C(=O)N(C)C)N=C(c2ccc(OCCCO)cc2)O[C@H]1c1ccccc1CN=[N+]=[N-]`, the composite z-score in assay [1] turned out to be 0.876; in [2], 1.42; in [3], 0.0188; in assay [4], 0.548; in [5], 1.38; in assay [6], 1.66. Further, the composite z-score stood at 1.15 in [7]; 1.43 in [9]; 0.184 in assay [10]; 1.09 in assay [11]; 3.01 in [15]; 0.186 in assay [17]. Besides, the composite z-score came to 0.0301 in assay [18], 0.893 in [19] and 0.188 in assay [20]. Besides, the z-score in assay [8] was -2.15 (inactive); in [12] it was -1.01 (inactive); in [13] it was -1.1 (inactive); in assay [14], -1.52 (inactive); in [16], 1.39 (inactive).
For the compound `C=CCOC(=O)[C@H]1[C@@H]2C(=O)O[C@@H](c3ccccc3)[C@@H](c3ccccc3)N2[C@@H](c2ccc(OCCOC(=O)[C@H]3C[C@H]4C(=O)N5CCC[C@H]5C(=O)N4[C@H]3c3cccc(OCCO)c3)cc2)[C@]12C(=O)Nc1ccccc12`, the composite z-score in assay [1] was -0.113; in [2] it was 0.984; in assay [3], -0.147; in assay [4], 0.363; in assay [5] it was 0.0945; in assay [6], 1.06. The composite z-score in [7] was 1.24; in assay [9], 0.406; in assay [10] it was -0.182; in assay [11] it was 1.53; in [15], 2.04; in assay [17], 0.103. For the same compound, the results for the composite z-score in assay [18], in assay [19] and in assay [20] were 1.54, 1.04 and -0.0828, respectively. In addition, the z-score was 0.176 (inactive) in assay [8]; 0.766 (inactive) in assay [12]; -0.347 (inactive) in assay [13]; 2.43 (inactive) in assay [14]; 1.83 (inactive) in assay [16].
Take `CC(C)(C)OC(=O)CC[C@]1(C(=O)NCc2ccccc2)COC(c2ccc(OCCCO)cc2)=N1`: the composite z-score in [1] was 0.508; in [2], 1.3; in assay [3], -0.0675; in [4], 0.0174; in assay [5] it was 0.431; in [6], 1.79. Moreover, the composite z-score is 1.1 in assay [7]; 0.613 in assay [9]; -0.0047 in [10]; 0.712 in assay [11]; 3.14 in assay [15]; 0.0325 in assay [17]. Moreover, the results for the composite z-score in assay [18], in assay [19] and in [20] were -0.148, -0.0559 and -0.058, respectively. For the same compound, the z-score in assay [8] is -2.97 (inactive); in assay [12], -1.08 (inactive); in assay [13], -0.413 (inactive); in assay [14] it was -1.64 (inactive); in assay [16], 1.93 (inactive).
For the compound `CC(CO)N1C(=O)[C@@H]2C3C(=O)OCCC/C=C\[C@H]3OC23C=CCN(Cc2ccccc2)C(=O)[C@@H]13` (stereo not given in full), the composite z-score in assay [1] was 0.418; in assay [2], -0.338; in [3], -0.143; in assay [4], -0.486; in assay [5], -0.847; in assay [6] it was -0.512. Further, the composite z-score in assay [7] was 0.18; in [9] it was -0.0745; in [10] it was -0.0239; in [11] it was 0.432; in assay [15] it was -0.0166; in assay [17] it was -0.16. Further, the composite z-score in assay [18] was -0.545; in assay [19], -0.505; in assay [20] it was -0.186. Besides, the z-score is 0.227 (inactive) in assay [8]; -0.537 (inactive) in assay [12]; -2.16 (inactive) in assay [13]; -0.875 (inactive) in assay [14]; 2.31 (inactive) in assay [16].
